The values that follow come from PubChem BioAssay (NCI).

The subject of the assay is HL-60(TB) leukemia. Kind of assay: NCI-60 one-dose screen, 48 h (100 = growth as untreated, 0 = no growth, -100 = all killed). The note with it: 10 µM unless noted.

Each structure is given as a SMILES string. This is part of a sample that, as a whole, favours compounds with a hit. Of some 83,000 tested, about 20% had one in any assay.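 Growth was measured after 48 h exposure to one concentration of compound in 96-well plates. Values under 10 count as active.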 A number with no mark means an inactive call. Active and inactive are the calls of the source.

Regarding `C=C(C)[C@@H]1CC[C@]2(C(=O)N3CCN(CC)CC3)CC[C@]3(C)[C@H](CC[C@@H]4[C@@](C)(CCC(=O)N5CCN(CC)CC5)[C@H](C(=C)C)CC[C@]43C)[C@@H]12`, the growth is 30.4%.
The result for `CCCCSc1ccc2nc(-c3ccc(OCCCN=C(N)N)cc3)cn2c1` reads 41.1%; that for `Fc1ccc(NCCS)cc1`, 100%.
For `NS(=O)(=O)c1cn(-c2ncnc3nc[nH]c23)ccc1=O` the value was 79.5%; for `O=C1CCc2c(sc3[nH]c(=S)n(Cc4ccccc4)c(=O)c23)C1`, 10.9%; for `Nc1nc(Cl)cc(NCc2ccc(CNc3cc(Cl)nc(N)n3)cc2)n1`, 78.7%.
For `NC(=O)N/N=C/c1ccc(Br)o1` the value was 95.8%.
Turning to `Cc1cc(C)c(NC(=O)c2sc3nc4c(cc3c2N)C(=O)CCC4)c(C)c1`, the growth is 14.6%.
As for `c1c(-c2cc(C3CC3)[nH]n2)n[nH]c1C1CC1`, the growth is 78.4%.
The result for `COc1cc(Nc2cc(O)c3c(=O)cc(-c4ccccc4)oc3c2)cc(OC)c1` reads -35.7% (active); that for `COc1ccc2c(c1)CCNC21C(=O)Nc2c(Br)cc(Br)cc21` (stereo unspecified), 117%.
Consider `O=C1OCC2=C1C(c1cccc(C(F)(F)F)c1)c1cc3c(cc1N2CCO)CCC3` (stereo unspecified), for which the growth was -25.2% (active).
For `CC(C)C[C@H](C(=O)N[C@H](C(N)=O)C(C)C)N1CC=CCN(OCc2ccccc2)S1(=O)=O`, the growth was 119% [2.5 µM].
For `Cc1ccc(O)c(C(=O)c2ccccc2)c1` the value was 73.1%; for `NS(=O)(=O)c1ccc(CCN2C(=O)/C(=C\c3ccc(Cl)cc3)C=C2c2ccc(Oc3ccccc3)cc2)cc1`, 83.7%.
The result for `C[N+](C)(C/C=C/c1ccccc1)Cc1ccccc1` reads 92.6%; that for `CCCCN1CCN(c2ccc3nc(-c4ccc5nc(-c6ccc(OCC)c(OCC)c6)[nH]c5c4)[nH]c3c2)CC1`, 3.99% (active); that for `N=C(N)c1ccc(-c2ccc(-c3ccc(Cl)c(Cl)c3)o2)cc1`, -45.5% (active).
For the compound `CCN1CCC2(CC1)NC(=O)c1c(c3ccc(Cl)c(Cl)c3n1C)C2C#N` (stereo unspecified), the growth was 30.2%.
For `CCCCCCCCCCCCCCCCS(=O)(=O)Nc1cc(C(=O)NN)cc(C(=O)NN)c1` the value was 35.8%; for `O=C(/C=C/CN1CCOCC1)Nc1cc2c(Nc3cccc(Cl)c3F)ncnc2cc1OCCOC(F)F`, 89.5%.
On to `CN1CCN(C(=O)/C=C/c2ccc([N+](=O)[O-])o2)CC1`, for which the growth is 66.2%.
The result for `COc1ccc(C2=Nc3c/c(=C\c4c(O)[nH]c5cc(Cl)ccc45)ccc3=N2)cc1` reads 12.4%; that for `Nc1nc(C(=O)N/N=C/c2ccc(N3CCOCC3)cc2)nn1-c1ccc(S(N)(=O)=O)cc1`, 101%.
The result for `CCCCCN1C=C/C(=C\C(=O)N2CCCc3ccccc32)c2ccccc21` reads 54.8%; that for `O=[N+]([O-])c1ccc(N/N=C(\C(=N/Nc2ccc([N+](=O)[O-])cc2[N+](=O)[O-])c2ccccc2)c2ccccc2)c([N+](=O)[O-])c1`, 80.5%.
For `CC(=O)N/C(=C1/OC(C(O)C(O)C(O)CO)CN1C)[P+](c1ccccc1)(c1ccccc1)c1ccccc1` (stereo unspecified) the value was 97.9%; for `O=NN(CCCl)C(=O)Nc1ccc(NC(=O)N(CCCl)N=O)cc1`, 94.8%; for `C=C1C(=O)O[C@H]2[C@H]1CC/C(COC(=O)c1cccnc1N)=C\CC[C@@]1(C)O[C@@H]21`, -3.64% (active).
As to `CC(C)C[C@H](NC(=O)Cn1cccc(CNC(=O)c2ccccc2)c1=O)B(O)O`, the growth was -51.3% (active).
For `COc1cc2c(cc1OC)C(=O)C(Br)CC2` (stereo unspecified) the value was 27.3%; for `O=C(CSc1nccc(Nc2cccc3ccccc23)n1)c1ccc(Cl)cc1`, 99.2%; for `O=C(/C=C/c1cccc([N+](=O)[O-])c1)c1ccc(Nc2nc(Nc3ccc(F)cc3)nc(Nc3ccc(Cl)cc3)n2)cc1`, -42.1% (active).
The result for `CC1(C)CC[C@]2(CO)CC[C@]3(C)C(=CC[C@@H]4[C@@]5(C)CC[C@H](NCO)C(C)(C)[C@@H]5CC[C@]43C)[C@@H]2C1` reads -60.5% (active); that for `COc1cc(C(=O)/C=C/c2cccnc2Nc2ccc(Cl)cc2)cc(OC)c1OC`, -27.2% (active); that for `COc1ccc(-n2nc3c(c2-c2ccc(OC)c(OC)c2)-c2oncc2CC3)cc1`, 88.4%.
The result for `O=C(NNC(=S)Nc1ccccc1)c1ccccn1` reads -6.25% (active); that for `Nc1cc(C(=O)O)cc(C(=O)O)c1`, 90.2%.
Turning to `COc1ccc(-c2nc3sc(-c4ccc(Cl)cc4)cn3n2)cc1`, the growth was 105%.
Regarding `CC/C(=C(/c1ccc(Cl)cc1)c1ccc(OCCN2CCOCC2)cc1)c1ccccc1`, the growth is 104%.
For `O=C(CNc1nnc(-c2ccc(Cl)cc2)o1)Nc1ccc(-c2nc3ccccc3s2)cc1` the value was 93.7%.
On to `NC(=O)c1ccc[n+](Cc2ccc(Cl)cc2Cl)c1`, for which the growth is 73.1%.
The result for `O=Cc1ccc(F)cc1` reads 103%; that for `CC1(C)C(=O)/C(=C\c2cccnc2)C[C@]2(C)[C@H]3CC[C@@H]4[C@@H](C(=O)/C=C/c5ccncc5)CC[C@@]4(C)[C@]3(C)CC[C@@H]12`, -11% (active).
The result for `COc1ccc(/C=C/C(=O)c2ccc(Nc3nc(NCCO)nc(Nc4ccc(Cl)cc4)n3)cc2)cc1` reads 94%; that for `COc1ccc(-c2c(-c3cc(OC)c4c(c3)OCO4)noc2N)cc1`, -7.49% (active); that for `O=C1/C(=C\c2cn(Cc3ccccc3)c3ccc(Br)cc23)c2ccccc2N1c1c(Cl)cccc1Cl`, 97%.
The result for `CCOC(=O)C1=NN(c2ccccc2)C2=NC(=O)/C(=C\c3cn(-c4ccccc4)nc3-c3cc4ccccc4o3)C(=O)N12` reads 76.4%; that for `COc1ccc(Nc2nc(-c3cc(O)c(C)c(C)c3O)cs2)cc1`, 7.17% (active).
Regarding `CCN(CC)c1ccc(CNc2ccnc3ccccc23)cc1`, the growth is 33.6%.
For `COc1ccc(C2CC(=O)c3c(O)c(OC)c(OC)c(OC)c3O2)c(O)c1` (stereo unspecified), the growth was 2.26% (active).
For `O=C(N=Nc1c(O)[nH]c2ccc(Br)cc12)c1cc(-c2ccccc2)on1` the value was 84.9%; for `CCCCCCN1CCN(Cc2ccc(N(CC)CC)cc2)C(=O)C1=O`, -19.1% (active); for `COc1cccc(-c2cc(-c3ccc(Nc4nc(Nc5ccc(Cl)cc5)nc(Nc5ccc(Cl)cc5)n4)cc3)nc(N)c2C#N)c1`, 24.5%.
For `COc1ccc2cc1Oc1ccc(cc1)C[C@H]1c3cc(c(OC)cc3CCN1C)Oc1c(OC)c(OC)cc3c1[C@H](C2)N(C)CC3` the value was 29.8%.
For `O=S(=O)(NCCCNc1cc(-c2cn(-c3ccccc3)nc2-c2cccc(O)c2)ccn1)c1cccc2ccccc12` the value was 17.1%; for `COc1cc2c(cc1O)CC[C@@H]1[C@@H]2CC[C@]2(C)[C@@H](OCCN(C)C)CC[C@@H]12`, 87.6%.
As to `NS(=O)(=O)c1ccc(C(=O)N/N=C(\CS(=O)(=O)c2ccccc2)c2cc3cc(Br)ccc3o2)cc1`, the growth is 115%.
Regarding `O=C(Nc1cccc(C2=NCCN2)c1)c1cccc(C(=O)Nc2cccc(C3=NCCN3)c2)c1`, the growth is 98.7%.
The result for `Cn1ccnc1C(=O)/C=C/c1ccc(CC(=O)Nc2cc(F)c(F)c(F)c2)cc1` reads -31.2% (active); that for `COc1cc(/C=C2\COc3ccc(O)c(O)c3C2=O)cc(OC)c1`, -29.8% (active); that for `CSc1ccccc1C#C/C=C\C#Cc1ccccc1N1CCCCC1=O`, 107%.
For `COc1cc(-c2nc3ccccc3o2)cc(CN2CCN(c3ccccc3)CC2)c1O` the value was 71.3%.
For `CN(C)c1ccc(Nc2c3ccccc3nc3cc(NC(=O)CCN4CCCC4)ccc23)cc1` the value was -57.9% (active); for `COc1cc2cc(Oc3ccc(NC(=O)Nc4ccc(Cl)c(Cl)c4)cc3)c(C)nc2cc1OCCN1CCCCC1`, 44.1%; for `C=C(CN1CCN(c2cccc(C(F)(F)F)n2)CC1)c1ccc(C(=O)Nc2ccccc2N)cc1`, -27.4% (active).
In the case of `Cc1nonc1-c1ccc2c(c1)OCO2`, the growth is 86.9%.
The result for `O=C(/C=C/c1cccc(Cl)c1)c1cccc(OCCCOc2cccc(C(=O)/C=C/c3cccc(Cl)c3)c2)c1` reads 93.1%; that for `O=c1oc2ccc(Br)cc2c(=O)n1-c1ccc(I)cc1F`, -49.1% (active).
The result for `Cc1nn(-c2ccccc2)c(Cl)c1/C=C(/NC(=O)c1ccccc1)c1nc2ccccc2[nH]1` reads 85.5%; that for `O=C1/C(=C\c2coc3ccccc3c2=O)c2ccccc2N1c1c(Cl)cccc1Cl`, 33.8%; that for `CCCCCCN=C(N)CCCCCCCCCCC(N)=NCCCCCC`, 55.1%.
The result for `COc1cc2c(cc1-c1c(C)noc1C)ncc1nc(C3CCCCC3)n([C@@H](C)COC(F)F)c12` reads 17.4%; that for `Cc1ccc(-n2nc(C(C)(C)C)cc2NC(=O)NCc2cc(F)ccc2Oc2ccc3c(cnn3CCO)c2)cc1`, -1.84% (active).
With `C/C=C/C(N)=O`, the growth is 107%.
The result for `CNC(=O)c1cc(Oc2ccc3nc(NC(=O)Nc4ccc(Cl)c(C(F)(F)F)c4)sc3c2)ccn1` reads 97.2%; that for `CCOC(=O)CN1/C(=N/c2sc3c(c2C(=O)OCC)CCN(C(=O)OCC)C3)SC(=O)/C1=C\C(=O)OC`, 79.9%.
For `CCOC(=O)c1c2c(n3c1NCC3)-c1ccccc1C2=O`, the growth is 86.8%.
The result for `Cn1c2ccccc2c2nn(Cc3ccccc3)c(=O)nc21` reads 110%; that for `CC(C)c1ccc(NC(=O)Cc2ccc(Nc3ncnc4cc(-c5cnn(CCN(C)C)c5)ccc34)cc2)cc1`, -66.4% [30 µM] (active); that for `N#Cc1ccc(C(=O)CSc2nccc(Nc3ccc(C(=O)O)cc3)n2)cc1`, 99.5%.
